Screening data deposited in PubChem BioAssay by The Scripps Research Institute Molecular Screening Center.
MITF inh = MITF inhibitors, primary screen, biochemical, AlphaScreen, human; actives 0.91% (n = 650,000); AlphaScreen MITF homodimerization, bead proximity signal; inhibition, % at 2.6 µM; in the data active means inhibition above about 50%
Target sequence (O75030 whole entry, looked up): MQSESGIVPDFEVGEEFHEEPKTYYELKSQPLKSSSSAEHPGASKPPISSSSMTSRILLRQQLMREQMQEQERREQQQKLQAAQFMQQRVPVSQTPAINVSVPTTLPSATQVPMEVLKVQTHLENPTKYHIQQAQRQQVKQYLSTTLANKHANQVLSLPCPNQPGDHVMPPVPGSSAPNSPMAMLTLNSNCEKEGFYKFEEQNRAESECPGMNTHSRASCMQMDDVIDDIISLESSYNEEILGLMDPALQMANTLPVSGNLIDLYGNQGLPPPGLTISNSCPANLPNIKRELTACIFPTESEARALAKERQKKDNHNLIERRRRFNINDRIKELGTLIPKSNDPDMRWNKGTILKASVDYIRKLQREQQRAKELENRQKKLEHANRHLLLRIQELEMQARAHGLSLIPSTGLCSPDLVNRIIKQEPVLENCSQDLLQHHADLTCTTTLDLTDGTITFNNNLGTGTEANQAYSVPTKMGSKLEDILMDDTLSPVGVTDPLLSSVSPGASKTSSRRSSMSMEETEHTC
GPR151 ag = activators of human GPR151, primary screen, cell-based, PathHunter beta-arrestin, luminescence; G-protein coupled receptor 151 (Homo sapiens), Q8TDV0; PathHunter beta-arrestin GPR151 cells; activation, % at 11.2 µM; actives 1% (n = 650,000); in the data active means activation above about 4.9%
TEAD-YAP block = TEAD-YAP interaction inhibition, primary screen, TEAD-YAP interaction inhibitor project, luminescence, HEK-TIYL cells; actives 1.4% (n = 640,000); TEAD-Gal4/YAP UAS-luciferase luminescence; inhibition, % at 9.12 µM; in the data active means inhibition above about 32%
FBW7 activator = FBW7 E3 ligase activators, primary screen, biochemical, AlphaScreen, human; AID 1259310, 2017; normalized activity (activation), % at 26.1 µM; AlphaScreen FBW7–phospho-cyclin E peptide binding, activator screen; F-box/WD repeat-containing protein 7 (Homo sapiens), Q969H0; actives 0.13% (n = 650,000); in the data active means normalized activity above about 1.9%;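 further: purified mutant Fbw7 with reduced substrate affinity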
Hits are given with their value; - = inactive; . = no result given; ! = a repeat was not active. Shown are actives, neighbours in structure and some others; about 3.5% of the full set was active somewhere.

SMILES | MITF inh | GPR151 ag | TEAD-YAP block | FBW7 activator
CCN(CC)c1cc(C)nc(Nc2ccc(NC(=O)C(C)C)cc2)n1 | - | - | 48 | -
CCc1cc2cc3c(cc2nc1SCC(=O)NC(C)(C)C)OCO3 | - | - | 38 | -
COc1ccc(-c2noc(CN3CCC(c4ccc(F)cc4)C3)n2)c(OC)c1OC (stereo not given) | - | - | - | -
CCN1CCN(CC(=O)c2cc(C)n(-c3ccc(F)cc3)c2C)CC1 | 80 | - | - | -
COCCCNCCCOc1c(Cl)cc(C)cc1Br | - | - | 51.1 | -
O=c1nc(N/N=C/c2ccc(O)cc2)cn[nH]1 | - | - | - | -
O=C1C(C=Nc2ccc3c(c2)CCC3)=C(O)c2ccccc21 | - | - | 49 | -
CCN(Cc1ccncc1)C1CCN(c2ccc(CC(=O)NCc3ccccc3)cc2)CC1 | - | - | 41 | -
C=CCOc1ccc(C(=O)Nc2nnc(C)s2)cc1 | - | - | - | -
c1ccc(Nc2nc(Nc3cnccn3)nc3c2ncn3-c2ccsc2)cc1 | - | - | - | -
O=C(N/N=C/c1cc2c3c(c1O)CCCN3CCC2)c1ccncc1 | 66 | - | 75 | -
O=C1C=C(Nc2cccc(C(=O)O)c2)c2ccccc2C1=O | - | - | - | -
COc1ccc(N2C(=O)/C(=C\C=C\c3ccco3)C(=O)NC2=S)cc1 | 77 | - | - | -
COc1ccc(C(=O)Nn2c(SCC(=O)NC3CCCC3)nc3ccccc3c2=O)cc1 | - | - | 79.2 | -
CCCN1C(=O)C(O)(CC(=O)c2ccccc2O)c2cc(Br)ccc21 (stereo not given) | - | - | 38 | -
COC(=O)c1ccc(Cl)c(NS(=O)(=O)c2ccc(C)cc2)c1 | - | - | 57 | -
O=C(NCC(c1ccco1)S(=O)(=O)c1cccs1)C(=O)NC1CCCCC1 (stereo not given) | - | - | - | -
O=C(COc1ccccc1)NCCc1nnc2n1CCN(Cc1cc3ccccc3[nH]1)CC2 | - | - | - | -
O=C(NCC1CCCO1)c1cc(Br)ccc1Cl (stereo not given) | - | - | - | -
COc1cc(OC)cc(C(=O)N2N=C(C)CC2(O)C(F)(F)F)c1 (stereo not given) | - | - | 50 | -
CCOc1ccccc1NC(=O)CSc1ccc2nnc(-c3ccc(OC)cc3)n2n1 | - | - | - | -
COc1ccc(N(CC(=O)NC2CCCC2)S(C)(=O)=O)c(OC)c1 | - | - | - | -
COC(=O)c1ccc(C2CC(=O)N3C(=C2C#N)SCC3(O)c2ccc(C)cc2)cc1 (stereo not given) | - | - | 49 | -
O=C(COc1cc(Cl)c(Cl)cc1Cl)Nc1nccs1 | - | - | 58.7 | -
C/C(CC1(O)C(=O)Nc2ccccc21)=N\NC(=O)COc1ccc(C(C)C)cc1C (stereo not given) | - | - | - | -
SMILES | MITF inh | GPR151 ag | TEAD-YAP block | FBW7 activator
COc1ccc(CC(=O)N2CCc3cc(OC)c(OC)cc3C2COc2ccccc2OC)cc1 (stereo not given) | - | - | - | -
COC(=O)c1ccccc1NC(=O)COc1ccc(F)cc1 | - | - | - | -
CC(=O)c1ccc(-c2cc(F)cc3c2OC(CNC(=O)c2cnc(C)cn2)C3)s1 (stereo not given) | - | - | - | -
O=C1CCCN1c1ccc(S(=O)(=O)Oc2cccc([N+](=O)[O-])c2)cc1 | - | - | 52 | -
O=c1[nH]c2nc(-c3ccccc3CO)cnc2n1Cc1ccncc1 | - | - | - | -
COc1ccc(C(=O)/C=C\Nc2cccc(F)c2)cc1 | - | - | 34.6 | -
CC1Cc2ccccc2N1S(=O)(=O)c1ccc2c(c1)oc(=O)n2C (stereo not given) | - | - | 49.2 | -
CC1=CC(=O)OC1Cc1ccncc1 (stereo not given) | - | - | 41 | -
CC#CCOCC/C=C1/c2ccccc2[C@@H](OC)[C@@H]1C | - | - | . | -
O=c1[nH]c2c([N+](=O)[O-])cccc2c2ccccc12 | - | - | - | -
Cc1nc2cc(C(=O)OCC(=O)Nc3ccc(C#N)cc3)ccc2n1-c1ccccc1 | - | - | - | -
N#CC1(C#N)C(CC(=O)c2ccccc2)C1c1ccc(Cl)cc1 (stereo not given) | - | - | - | -
CC/C(C)=N\NC(=O)c1cc(OC)c(OC)c(OC)c1 | - | - | 58 | -
CNC(=O)c1ccccc1Nc1cc(NC(=O)Cc2cccc(OC)c2)ncc1C(F)(F)F | - | - | 64 | -
Fc1cc(-c2nc(Nc3cccc(CN4CCOCC4)c3)ncc2F)cc(N2CCOCC2)c1 | - | - | 90.9 | -
Cc1nccn1-c1cc(NCCNC(=O)Nc2ccc(F)c(Cl)c2)ncn1 | - | - | 78 | -
NC(=O)C(C(=O)/C=C/c1ccc(Cl)cc1)=C1SCCS1 | - | - | 44 | -
CSc1sccc1/C=N/Nc1cccc([N+](=O)[O-])c1 | - | - | - | -
O=C(NCCC1=CCCCC1)c1ccc(N2CC3CC(C2)c2cccc(=O)n2C3)c(NC(=O)c2ccccc2Br)c1 (stereo not given) | - | - | - | -
COc1ccc(CCN2C(=O)CSC2c2ccc(C(C)C)cc2)cc1OC (stereo not given) | - | - | 40 | -
CCOc1ccc(-n2c3nc4ccccc4nc3c3c(=O)n(CCOC)c(C)nc32)cc1 | - | - | - | -
Cn1c(/C(C#N)=C/c2ccc3cccnc3c2)nc2ccccc21 | - | - | - | -
COCCNC(=O)CN(Cc1ccc(F)cc1)C(=O)CCC(=O)Nc1cc(C)on1 | - | - | - | -
Cc1ncc2c(NCCN(C)C)nc3ccccc3n12 | - | - | 45.7 | -
CCOc1ccc(S(=O)(=O)Nc2cc(OC)c(Cl)cc2OC)cc1 | - | - | 63 | -
SMILES | MITF inh | GPR151 ag | TEAD-YAP block | FBW7 activator
Cc1ncn(-c2ccc(Nc3nccc(-c4ccc(N5CCCC(O)C5)c(C#N)c4)n3)cc2)n1 (stereo not given) | - | - | 35 | -
N#CC1=C(SCC(=O)Nc2ccc(Br)cc2)NC(=O)CC1c1ccc(O)cc1 (stereo not given) | - | - | 39 | -
CCNC(=O)c1cc(CNCCC(C)c2ccccc2)cc(NC(=O)c2ccccn2)c1 (stereo not given) | - | - | - | -
Nc1nc(NCc2cccc(C(F)(F)F)c2)cc(Nc2nccc3ccccc23)n1 | - | - | - | -
c1cn2c(-c3ccsc3)cnc2c(Nc2ccc3[nH]ccc3c2)n1 | - | - | 56 | -
Cc1c(C(=O)c2ccccc2)oc2ccc(NC(=O)c3cccs3)cc12 | - | - | - | -
CC(=O)N(C)C1=C(N2CCOCC2)C(=O)c2ccccc2C1=O | - | - | 83.8 | -
COc1ccc(C(=O)N/N=C(\C)c2ccc(C#N)cc2)cc1OC | - | - | 41 | -
CC(C)n1cnc2c(NCCO)nc(-c3ccc(C(N)=O)cc3)nc21 | - | - | - | -
CCCOc1ccc(-c2ccc(-c3nc(-c4ccccn4)no3)cc2)cc1 | - | - | - | -
CC(C)N1CCc2c(sc(NC(=O)c3ccc(Br)s3)c2C(N)=O)C1 | - | - | - | -
CC(=O)n1c2c(c3ccccc31)OC(N)=C(C#N)C2c1cc(Br)ccc1F (stereo not given) | - | - | 60.7 | -
CC1=NCCN1S(=O)(=O)c1ccc(C)cc1 | - | - | - | -
